According to ChEMBL document CHEMBL3988442, “University of Dundee, Small-Polar-MMV Screening Library” (2021):
Hit rate of the full screen: of about 48,000 compounds, about 13,000 (27%) showed an effect of 50% or more. The list shows a part of the results.

System: Wolbachia pipientis
Assay: Anti-Wolbachia Cell-Based Screen
Format: functional
Parameters: scale not given: in the data most compounds retested in dose-response had high values
Details: 5 µM

First: CC(C(=O)N1CCCC1)N1CCC(c2nccn2Cc2cscn2)CC1 (centres undefined)
Second: CN(CC(=O)N1CCCC1)C(=O)c1cccn1CCc1ccccc1
The “Percent Effect” value of the first is higher: 9.079% for the first, -6.272% for the second.

Going from `CC1COc2ccccc2N1C(=O)c1cscn1` (centres undefined) to `O=C(NCc1ccccn1)c1cc2n(n1)CCNC2`, the “Percent Effect” value rises from -0.3654% to 99.68%.

First: Cc1nc(C2CCN(C)CC2)cc(N2CCOc3ccc(Cl)cc3C2)n1
Second: c1ccc2[nH]c(C3CCN(Cc4nnc(C5CC5)o4)CC3)nc2c1
The “Percent Effect” value of the first is lower: -7.272% for the first, -0.6702% for the second.

First: Cc1nnc2ccc(N3CCC4(CCOC4)C3)nn12 (centres undefined)
Second: Cc1nc(N2CCC3(CCOC3)C2)c2cc[nH]c2n1 (centres undefined)
The “Percent Effect” value of the first is lower: -16.97% for the first, 96.01% for the second.

Compared with `Cc1nc(C)c(C)c(N2CCC3(CCOC3)C2)n1` (centres undefined), `Cc1ncc(CN2CCC3(CC2)CC(=O)N(C)C3)cn1` is lower in “Percent Effect” value: 0.7248% for the first, -13.29% for the second.

First: Cc1cncc(C(=O)N2CCC3(CCCN(c4nncs4)C3)C2)c1.O=C(O)C(F)(F)F (centres undefined)
Second: O=C(O)C(F)(F)F.O=C(c1ccncc1)N1CCOC2(CCCN(c3nncs3)C2)C1 (centres undefined)
The “Percent Effect” value of the first is lower: -14.05% for the first, 123% for the second.

Going from `CC(C)CN1CCCC12CCN(c1nncs1)C2.O=C(O)C(F)(F)F` (centres undefined) to `CC(C)CCN1CCC2(CCCN(c3nncs3)C2)C1.O=C(O)C(F)(F)F` (centres undefined), the “Percent Effect” value falls from 16.12% to -9.122%.

First: CC(=O)N1CCCC2(C1)CN(c1nncs1)CCO2.O=C(O)C(F)(F)F (centres undefined)
Second: CC(C)C(=O)N1CCCC2(C1)CN(c1nncs1)CCO2.O=C(O)C(F)(F)F (centres undefined)
The “Percent Effect” value of the first is higher: 117% for the first, 94.93% for the second.

First: O=C(O)C(F)(F)F.O=C(c1ccncc1)N1CCOC2(COCCN(c3cncnc3)C2)C1 (centres undefined)
Second: CC(=O)N1CCCC2(C1)CN(c1ncc(C)cn1)CCO2.O=C(O)C(F)(F)F (centres undefined)
The “Percent Effect” value of the first is lower: -8.943% for the first, -4.18% for the second.

Compared with `O=C(O)C(F)(F)F.c1ccc(N2CCOC3(CCCN(c4nncs4)C3)C2)nc1` (centres undefined), `CCOC1COC2(CCN(c3ccccn3)CC2)C1.O=C(O)C(F)(F)F` (centres undefined) is higher in “Percent Effect” value: -13.18% for the first, 106.9% for the second.

Compared with `CN(C)C(=O)CN1C[C@@H]2CC[C@H](C1)N(Cc1c(F)cccc1Cl)C2`, `CN(C)C(=O)COC1COC2(CCN(c3cccc(F)c3)CC2)C1.O=C(O)C(F)(F)F` (centres undefined) is higher in “Percent Effect” value: -24.65% for the first, -1.854% for the second.

Compared with `CNC(=O)[C@@H](CC(C)C)N1CCC[C@H]1C(=O)N(C)Cc1cccnc1.Cl.Cl`, `CC(C)N1CCCn2nc(C(=O)NCCc3ccccn3)cc2C1` is lower in “Percent Effect” value: 6.21% for the first, -11.55% for the second.

Going from `CCn1cnc(NC(=O)N2CCC(c3ccc(F)cc3)C2)n1` (centres undefined) to `O=C(c1ccno1)N1CCN2C(=O)N(Cc3ccc(F)cc3)C[C@H]2C1`, the “Percent Effect” value rises from -5.373% to -2.469%.

Going from `O=C1CC2(CCN(CCCF)CC2)CN1Cc1cc(F)cc(F)c1` to `O=C1CC2(CCN(CCO)CC2)CN1Cc1cc(F)cc(F)c1`, the “Percent Effect” value falls from 93.67% to -5.03%.

Compared with `CCCOCCN1CCC2(CC1)CC(=O)N(Cc1cc(F)cc(F)c1)C2`, `O=C1CC2(CCN(CC3CC3)CC2)CN1Cc1cc(F)cc(F)c1` is higher in “Percent Effect” value: 102.6% for the first, 122.7% for the second.

Going from `O=C1CCC2(CCN(Cc3cc(F)cc(F)c3)CC2)CN1CCO` to `O=C1CC2(CCN(Cc3ccoc3)CC2)CN1Cc1cc(F)cc(F)c1`, the “Percent Effect” value rises from -11.07% to 87.88%.

First: COCC(=O)N1CCC2(CC1)CC(=O)N(Cc1ccc(Cl)cc1)C2
Second: O=C1CC2(CCN(Cc3ncc[nH]3)CC2)CN1Cc1ccc(Cl)cc1
The “Percent Effect” value of the first is lower: -7.837% for the first, 9.235% for the second.

Going from `O=C1CC2(CCN(CCCO)CC2)CN1Cc1ccc(F)c(F)c1` to `O=C1CC2(CCN(Cc3ncc[nH]3)CC2)CN1Cc1cc(F)cc(F)c1`, the “Percent Effect” value falls from 111.9% to 5.031%.

Compared with `CCN1CC2(CCN(CCOCCO)CC2)CC(c2ccccc2)C1=O` (centres undefined), `CCOC1COC2(CCN(Cc3ccco3)CC2)C1.O=C(O)C(F)(F)F` (centres undefined) is lower in “Percent Effect” value: 6.251% for the first, -20.65% for the second.

Compared with `CCN(C)C[C@@H]1CN(S(=O)(=O)c2ccc(C#N)cc2)C[C@@H]1CO`, `CCS(=O)(=O)N1C[C@@H](C(=O)NC(C)C)[C@@]2(Cc3ccccc3C(=O)N2)C1` is higher in “Percent Effect” value: -9.397% for the first, 141.4% for the second.

Going from `O=C1CC2(CCN(CC3CCOC3)CC2)CN1Cc1cc(F)cc(F)c1` (centres undefined) to `Cc1cc2cc(CNC3CCN(CC4CCOC4)CC3)oc2cc1C` (centres undefined), the “Percent Effect” value falls from 4.353% to -8.178%.

Compared with `CN(Cc1ccn[nH]1)Cc1c[nH]nc1-c1ccc(F)cc1`, `O=C(NCCn1ccnc1-c1cc2n(n1)CCNC2)c1ccc(F)cc1` is higher in “Percent Effect” value: 4.933% for the first, 10.43% for the second.

First: CCN(CCc1nc2cc(C)ccc2[nH]1)C(=O)[C@@H](N)CCSC
Second: CCN(CC)C(=O)CCNC(=O)Cc1nc(-c2ccco2)oc1C
The “Percent Effect” value of the first is lower: 1.745% for the first, 11.44% for the second.

Going from `O=C(NCc1cc2n(n1)CCCNC2)c1cn2cc(Cl)ccc2n1` to `O=C(NCc1cc2n(n1)CCCNC2)C1(c2ccc(Cl)cc2)CCC1`, the “Percent Effect” value rises from -5.425% to 14.56%.

Compared with `O=C(NCc1sc2ccccc2c1Cl)c1cc2n(n1)CCNC2`, `O=C(NCc1csc2ccc(Cl)cc12)c1cc2n(n1)CCNC2` is lower in “Percent Effect” value: 92.76% for the first, 87.95% for the second.

Going from `O=C(NCCn1ccnc1-c1cc2n(n1)CCNC2)c1ccncc1` to `Cc1ncsc1CCC(=O)NCc1cc2n(n1)CCNC2`, the “Percent Effect” value rises from -6.247% to -3.955%.

Going from `Cc1nc(CN2CCc3nc(NC(C)C)nc(C)c3C2)cs1` to `Cc1nc(CN2CCCC(N(C)Cc3nc(CC(C)C)no3)C2)no1` (centres undefined), the “Percent Effect” value falls from 12.48% to -5.621%.

First: CCN(C)C(=O)c1cnc(-c2noc3cc(N4CCCCC4)ccc23)s1
Second: CCc1nc(CN2CCCN(c3ncnc4sccc34)CC2)no1
The “Percent Effect” value of the first is higher: -13.96% for the first, -94.29% for the second.

First: Cc1ccc(CNC2(Cc3cc(CO)on3)COC2)o1
Second: CSc1ccc(-c2nc(CN3CCC(NC(C)=O)CC3)c(C)o2)cc1
The “Percent Effect” value of the first is lower: -19.01% for the first, 26.44% for the second.

First: CCC[C@@H](NC(N)=O)C(=O)N1Cc2ccccc2-c2ccccc2C1
Second: CC(C)NC(=O)[C@@H]1CN(C(=O)C2CC2)C[C@]12Cc1ccccc1C(=O)N2
The “Percent Effect” value of the first is lower: -11.77% for the first, 129.2% for the second.

Going from `CC(C)NC(=O)C1CN(C(=O)c2ccco2)CC12CCOCC2` (centres undefined) to `CC(C)NC(=O)C1CN(C(=O)c2cccs2)CC12CCOCC2` (centres undefined), the “Percent Effect” value falls from 3.507% to -10.16%.

First: CC(C)C[C@@H]1N[C@H](C(=O)NC(C)C)Cc2c[nH]c3cccc1c23
Second: Cc1cccc(CO[C@@H]2CO[C@@]3(CCN(S(=O)(=O)N(C)C)C3)C2)n1.O=C(O)C(F)(F)F
The “Percent Effect” value of the first is lower: -15.72% for the first, 0.8682% for the second.

Compared with `O=C(CS(=O)(=O)Cc1ccc(Br)cc1F)Nc1cn[nH]c1`, `CS(=O)(=O)N1CCC[C@]2(C[C@@H](Oc3ncccc3F)CO2)C1.O=C(O)C(F)(F)F` is higher in “Percent Effect” value: -22.34% for the first, -13.76% for the second.

Going from `N#Cc1ccc(N2CCCN(c3nccs3)CC2)nc1` to `N#Cc1ccc(N2CCN(c3nccs3)CC2)nc1`, the “Percent Effect” value rises from -14.61% to -4.592%.

Going from `Cc1noc(C(C)N2CCN(c3ncnc4sccc34)CC2)n1` (centres undefined) to `c1csc(N2CCN(c3ncnc4sccc34)CC2)n1`, the “Percent Effect” value rises from -36.26% to 140.7%.

First: c1csc(N2CCCN(c3ncnc4sccc34)CC2)n1
Second: COCC1CC2(CCN(c3cccc(C)n3)CC2)CN1c1ncccn1.O=C(O)C(F)(F)F (centres undefined)
The “Percent Effect” value of the first is higher: 165.2% for the first, 95.56% for the second.

Compared with `CN(C)C(=O)COC1COC2(CCN(c3ncccn3)CC2)C1` (centres undefined), `CN(C)C(=O)COC1COC2(CCN(c3cnccn3)CC2)C1.O=C(O)C(F)(F)F` (centres undefined) is higher in “Percent Effect” value: 5.74% for the first, 7.565% for the second.

Going from `CCOC1COC2(CCN(Cc3cccc(C)n3)CC2)C1.O=C(O)C(F)(F)F` (centres undefined) to `CCOC1COC2(CCN(c3cccc(C)n3)CC2)C1.O=C(O)C(F)(F)F` (centres undefined), the “Percent Effect” value falls from 109.8% to 89.3%.

First: CCS(=O)(=O)N1CCC2(CC1)CC(Oc1ccccn1)CO2.O=C(O)C(F)(F)F (centres undefined)
Second: Cc1cccc(COC2COC3(CCN(S(C)(=O)=O)CC3)C2)n1.O=C(O)C(F)(F)F (centres undefined)
The “Percent Effect” value of the first is higher: 11.25% for the first, 2.01% for the second.

Compared with `CCOC1COC2(CCN(C(=O)c3cccc(C)n3)CC2)C1.O=C(O)C(F)(F)F` (centres undefined), `CCOC1COC2(CCN(c3ncc(C)cn3)CC2)C1` (centres undefined) is higher in “Percent Effect” value: 94.67% for the first, 100.2% for the second.

First: Cc1cnc(N2CCC3(CC2)CC(NS(C)(=O)=O)CO3)nc1 (centres undefined)
Second: CN(C)S(=O)(=O)N1CC[C@]2(C[C@H](Oc3ncccc3F)CO2)C1.O=C(O)C(F)(F)F
The “Percent Effect” value of the first is lower: -15.37% for the first, -14.15% for the second.

Compared with `COCCN1CCC2(CC1)CC(COC)N(c1ncccn1)C2.O=C(O)C(F)(F)F.O=C(O)C(F)(F)F` (centres undefined), `CCS(=O)(=O)N1CCC2(CC1)CC(COC)N(c1ncccn1)C2.O=C(O)C(F)(F)F` (centres undefined) is higher in “Percent Effect” value: -10.3% for the first, -2.955% for the second.

First: Cn1cc(CN2CCC[C@]3(C[C@H](Oc4ncccc4F)CO3)C2)cn1.O=C(O)C(F)(F)F.O=C(O)C(F)(F)F
Second: Cn1cc(CN2CCC[C@]3(C[C@@H](Oc4ncccc4F)CO3)C2)cn1.O=C(O)C(F)(F)F.O=C(O)C(F)(F)F
The “Percent Effect” value of the first is higher: 108.2% for the first, 104.4% for the second.

First: O=C(O)C(F)(F)F.O=C(O)C(F)(F)F.c1ccc(O[C@H]2CO[C@@]3(CCN(Cc4ccc5c(c4)OCO5)C3)C2)nc1
Second: O=C(O)C(F)(F)F.O=C(c1cnoc1)N1CCC[C@]2(C[C@H](Oc3ncccc3F)CO2)C1
The “Percent Effect” value of the first is higher: 2.667% for the first, -8.736% for the second.

Going from `COCC1N(S(=O)(=O)c2cn(C)cn2)[C@H]2CC[C@]1(O)CC2` (some centres undefined) to `COC[C@@H]1CCC[C@]12CN(S(=O)(=O)c1cn(C)cn1)CCO2`, the “Percent Effect” value falls from 116.2% to 112.9%.

Compared with `COC[C@H]1CCC[C@]12CN(S(=O)(=O)c1cccs1)CCO2`, `COC[C@@H]1CCC[C@]12CN(S(=O)(=O)c1cccs1)CCO2` is lower in “Percent Effect” value: -5.962% for the first, -10.75% for the second.

Going from `CCOC[C@@H]1CCC[C@]12CN(S(=O)(=O)c1cn(C)cn1)CCO2` to `CC(C)OC[C@H]1CCC[C@]12CN(S(=O)(=O)c1cn(C)cn1)CCO2`, the “Percent Effect” value falls from 118.4% to 110%.

Going from `CCN1CCO[C@]2(CCC[C@H]2COCc2csc(C)n2)C1.O=C(O)C(F)(F)F.O=C(O)C(F)(F)F` to `CC(C)OC[C@H]1CCC[C@]12CN(S(=O)(=O)c1cccs1)CCO2`, the “Percent Effect” value falls from -10.73% to -17.54%.

Compared with `CC(C)OC[C@H]1CCC[C@]12CN(S(=O)(=O)C1CC1)CCO2`, `CO[C@@H]1CC[C@H]2[C@H]1OCCN2S(=O)(=O)c1cn(C)cn1` is higher in “Percent Effect” value: -22.82% for the first, -3.329% for the second.

`CO[C@@H]1CCN(S(=O)(=O)c2cn(C)cn2)[C@H]1Cc1ccccc1` was tested, and the “Percent Effect” value was -1.543%.
